# Assay outcomes (PubChem)
# Hits are enriched below; roughly 5.9% of the tested compounds scored in any of these assays.
# rTrxR1 inhibitor – blocks rat thioredoxin reductase 1. recombinant rTrxR1, NADPH fluorescence consumption, selenite substrate. Potency, µM (series often up to 114 µM), without a hit: top-dose activity change, negative = inhibition, usual class: inhibitors. 390,000 compounds, 1% hits. AID 588453; further: potency means the concentration at half of the fitted maximal effect; nearly all actives have a fitted effect of over 65% in size
#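 Rat TrxR1 (90 nM in the dispensed reagent) was pre-reduced with 400 uM NADPH for 5 min at room temperature, then incubated with compound for 15 min. After 400 uM selenite was added, NADPH fluorescence (Ex 340/Em 450 nm) was followed for 8 min.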
# TrxR1 substrate – rat thioredoxin reductase 1 substrate activity. O89049. purified TrxR1 substrate turnover, NADPH consumption readout. Potency, µM (series often up to 114 µM), without a hit: at the highest dose activity change, negative = substrate turnover. 390,000 compounds, 0.01% hits; further: potency means the concentration at half of the fitted maximal effect; nearly all actives have a fitted effect of over 50% in size
#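 Rat TrxR1, dispensed at 90 nM, was prereduced with 400 uM NADPH (final) for 5 min at ~22 deg C, then incubated with compound 15 min before 400 uM selenite. A first-read NADPH fluorescence drop versus no-compound background flagged substrates.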
# FBPA coupling cs – coupling enzyme interference in Giardia aldolase counter-screen. coupling enzyme system counterscreen, AmpLite Red fluorescence. activity change, negative = inhibition, % at 58.2 µM, hits read low. 290,000 compounds, 0.67% hits. AID 2472; in the data active means activity change below about -30%
#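 Final compound at 57.5 uM, incubated 10 min at RT with coupling enzyme reagent (glyceraldehyde-3-phosphate), then 20 min with substrate and AmpLite Red detection. Fluorescence read at 525/598 nm; tests interference with the coupling assay, not aldolase inhibition.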
# RORg inh – inhibitors of mouse ROR gamma transcriptional activity. P51450. Drosophila S2 Gal4-RORgamma UAS-luciferase reporter, 20 h. 310,000 compounds, 5.4% hits. Potency, µM (doses to about 53.6 µM), for inactives: at the top dose activity change, negative = inhibition, hits mostly inhibitors. AID 2551; further: potency means the concentration at half of the fitted maximal effect; nearly all actives have a fitted effect of over 60% in size
# Target sequence (P51450 whole entry, looked up, the tested form may be a part): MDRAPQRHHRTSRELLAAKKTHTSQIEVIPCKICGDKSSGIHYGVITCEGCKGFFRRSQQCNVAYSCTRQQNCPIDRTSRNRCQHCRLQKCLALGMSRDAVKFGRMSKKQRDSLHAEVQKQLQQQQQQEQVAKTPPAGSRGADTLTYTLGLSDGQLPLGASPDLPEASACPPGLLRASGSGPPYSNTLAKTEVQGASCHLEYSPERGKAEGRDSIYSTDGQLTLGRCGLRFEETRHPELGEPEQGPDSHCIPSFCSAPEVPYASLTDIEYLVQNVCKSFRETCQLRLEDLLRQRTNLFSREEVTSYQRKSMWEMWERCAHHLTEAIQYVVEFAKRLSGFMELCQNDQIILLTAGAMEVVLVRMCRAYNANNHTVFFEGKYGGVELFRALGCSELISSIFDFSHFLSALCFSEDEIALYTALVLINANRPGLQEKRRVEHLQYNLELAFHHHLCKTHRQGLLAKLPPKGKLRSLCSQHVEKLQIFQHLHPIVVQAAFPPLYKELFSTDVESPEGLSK
#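 Schneider cells (Drosophila), stable Gal4 DBD–ROR gamma + UAS-luc; 1 hr cmpd preincubation; Cu2+ induction 700 uM final; 20 hr ambient; luminescence.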
# GALK inhibitor – blocks human galactokinase activity | P51570 | Purified GALK, Kinase-Glo residual ATP luminescence | 270,000 compounds, 0.007% hits | Potency, µM (highest dose often 57.5 µM), without a hit: at the highest dose activity change, negative = inhibition, actives largely listed as inhibitors; further: potency means the concentration at half of the fitted maximal effect
#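 Luminescence from leftover ATP (Ultra-Glo luciferase/luciferin) served as read-out after a 1 h room-temperature reaction of 5 nM GALK with 35 uM ATP and 100 uM galactose.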
# Gal4-VP16 FLuc – counter-screen for ROR gamma inhibitors: Gal4-VP16 reporter | Drosophila S2 Gal4-VP16 UAS-luciferase, luminescence, 20 h | Potency, µM (titrated, usually from 53.6 µM), without a hit: top-dose activity, negative = inhibition, hits mostly inhibitors | 310,000 compounds, 3.5% hits | AID 2546;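 further: Gal4-VP16 expression switched on by copper sulfate through the metallothionein promoter; potency means the concentration at half of the fitted maximal effect; nearly all actives have a fitted effect of over 50% in size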
# Starred values were filed as active, the others as inactive; u = inconclusive; x = not tested or not shown; [ ] = dose if it differs, or a comment. Unless noted, the call rests on the fitted dose curve; in most records, active means well fitted curve in the direction sought with a large enough effect; inconclusive means small, poorly fitted or top-dose-only effect, or another doubt; inactive means no such curve, though single readings can be large; an effect the other way counts as inactive or inconclusive. On the % scale 0 is the no-effect control and ±100 the full control effect.
SMILES,rTrxR1 inhibitor,TrxR1 substrate,FBPA coupling cs,RORg inh,GALK inhibitor,Gal4-VP16 FLuc
COc1cc(/C=N/Nc2nc(=O)[nH]nc2C)ccc1O,-8%,-8%,-3,11µM*,-1%,-13%
COc1ccc(-n2nnnc2S(=O)(=O)CC(=O)N2CCCCC2)cc1,2.2µM*,9%,3,2.8µM*,2%,4.5µM*
NC(=O)c1cc2cc(Cl)ccc2o/c1=N/NC(=O)c1cccs1,16%,3%,1,4%,2%,23%
Cc1ccc(C)c(/C=N/n2cc(-c3ccccc3)[nH]c2=S)c1,17%[57.1 µM],-5%[57.1 µM],-8,0.28µM*,0%,u
COc1ccc(-n2nnnc2S(=O)(=O)Cc2ccc(C(=O)O)cc2)cc1,16µM*,1%,1,-40%,0%,4%
Cc1cc(C)c(CSc2nnnn2-c2ccc(C(=O)O)cc2)c(C)c1,15%[57.1 µM],5%[57.1 µM],15,18%,x,3%
CCN1C(=O)c2ccccc2S(=O)c2ccc(C(=O)NCCN(CC(C)C)CC(C)C)cc21 (stereo not drawn),u,-6%,-2,-1%,-2%,12%
Cc1ccc2[nH]c3c(=O)n(CC(=O)N4CCN(C)CC4)ncc3c2c1,35µM*,2%,1,1%,4%,-3%
CCn1c(=S)ccc2ccc(OC)cc21,11%,7%,2,u,-1%,12%
Cc1cccc(C)c1N(CC(=O)NCc1ccc(F)cc1)C(=O)c1csnn1,14%,5%,0,12%,-2%,4%
CCOC(=O)Nc1sc(NS(=O)(=O)c2ccccc2)nc1C,-8%,3%,2,-17%,4%,-3%
O=Cc1cc2ccccc2cc1O,26%,5%,x,x,x,x
CN1CCN(C(=S)NC(=O)c2ccc(Br)cc2)CC1,-13%,0%,2,0.89µM*,-2%,1.1µM*
Cc1ccc(C(=O)N/C(=C\c2ccccc2)C(=O)NCCCn2ccnc2)cc1,24%,0%,-1,23%,0%,1%
O=[N+]([O-])c1ccc(O)c(-c2cc(C(F)(F)F)nc(-c3ccccc3)n2)c1,13%,-4%,0,1.1µM*,-1%,2.8µM*
N#CC1=C(N)C(C#N)(C#N)[C@H](c2cccnc2)[C@H]2CN(C(=O)OCc3ccccc3)CC=C12,-8%,-5%,0,u,x,u
COc1ccc(C(=O)Cc2nnc(C)s2)c(OC)c1,3%,-2%,-34*,u,0%,u
Cc1c(Cl)cccc1NC(=S)NCc1ccccc1Cl,-15%,-10%,0,1.1µM*,0%,1.6µM*
c1ccc(CNc2c3c(nc4ncnn24)CCCC3)nc1,-11%,-2%,0,7.1µM*,1%,-1%[0.365 µM]
Cc1cc2nc(C3CCCN(C(=O)NCc4ccccc4)C3)[nH]c2cc1C (stereo not drawn),8%,2%,x,3%,1%,-1%
CC(=O)Nc1ccc(-c2cc(-c3ccccc3)nc(-c3ccccc3)n2)cc1,7%[57.1 µM],-7%,2,24%,1%,-11%
Cc1ccc(NC(=S)N/N=C/c2ccc(OCCC(C)C)cc2)c(C)c1,1%,-12%,-5,6.3µM*,0%,3.2µM*
Cc1cc(C)n(-c2nncc(-c3ccccc3)n2)n1,6%,0%,1,u,4%,u
CCCOc1cccc(C(=O)NC(=S)Nc2cccc(C(F)(F)F)c2)c1,4%,1%,1,10µM*,1%,u
CC1Cc2ccccc2N1C(=O)CN1CCC(n2nnc3cc(C(F)(F)F)ccc32)CC1 (stereo not drawn),-47%,9%[57.1 µM],-6,39%,0%,4µM*
SMILES,rTrxR1 inhibitor,TrxR1 substrate,FBPA coupling cs,RORg inh,GALK inhibitor,Gal4-VP16 FLuc
COc1ccc(CCNc2nc(=S)[nH]c3cc(OC)c(OC)cc23)cc1OC,-17%,1%,-1,10µM*,0%,u
c1ccc(-c2nnc3sc(CN4CCc5ccccc54)cn23)cc1,4%,-4%,-1,u,0%,-12%
CCN1CCN(C(=S)NC(=O)/C=C/c2cccs2)CC1,-4%[57.1 µM],-13%,4,3.2µM*,-1%,u
O=[N+]([O-])c1ccccc1N/N=C1\CC2CC=CC12 (stereo not drawn),-16%,-6%,-5,32%,-2%,0%
CCSc1nc2c(c(=O)[nH]1)C(c1cccs1)C(C(=O)OC)=C(C)N2 (stereo not drawn),19%,0%,0,25%,x,2%
Cc1cc(NS(=O)(=O)c2ccc(NC(NC(=O)C(C(F)(F)F)C(F)(F)F)(C(F)(F)F)C(F)(F)F)cc2)no1,10µM*,4%[57.1 µM],-1,-28%,-6%,22%
Cn1c2ccccc2c2cc(/C=N/NC(=O)c3cc(O)cc(O)c3)ccc21,14%,22%,3,-29%,8%,-13%
CCCN1C=CC(=C2C(=O)c3ccccc3C2=O)C=C1,-21%[57.1 µM],-8%[57.1 µM],-4,1.1µM*,8%,0.25µM*
O=C(CN1CCN(c2ccccc2F)CC1)N1N=CCC1c1ccccc1 (stereo not drawn),-2%,0%,1,16%,0%,-2%
COc1ccccc1NS(=O)(=O)c1ccc2oc(=S)[nH]c2c1,-20%,-7%,17,-2%,4%,-2%
CC1=NN(C(=O)Cn2ccc([N+](=O)[O-])n2)C(O)(C(F)(F)F)C1 (stereo not drawn),2%,1%,4,u,x,u
CC1CN(C(=S)SCC(=O)c2ccc(Cl)cc2)CC(C)O1 (stereo not drawn),-11%,2%,-3,41%,x,u
Fc1ccc(-n2c(-c3ccc4ccccc4n3)n[nH]c2=S)cc1,u,-3%,1,13%,-2%,1%
CCOc1ccc(C2N(c3ccc(F)cc3)C(=O)C3CCCN32)cc1 (stereo not drawn),12%[57.1 µM],1%[57.1 µM],-3,42%,1%,0%
Oc1ccccc1-c1nnc(COc2ccccc2)o1,15%[57.1 µM],13%[57.1 µM],1,10µM*,1%,u
O=c1c2ccccc2nnn1Cc1cccc2ccccc12,-20%,-12%,6,35%,-1%,-13%[10 µM]
CCN(c1ccccc1)c1cc2ccccc2c(=O)[nH]1,22%,176%,-34*,-16%,6%,-7%
COc1ccc(/C=N/Nc2cc(C)nc3ccc(Br)cc23)cc1,-2%,1%,2,13µM*,3%,u
CCCOc1cccc(-c2cc(-c3n[nH]c(=S)n3CC)c3ccccc3n2)c1,-22%,-2%,-2,1.3µM*,-4%,-20%
S=C1SCN(Cc2ccccc2)CN1Cc1ccccc1,17%,6%,-3,u,0%,u
